Seven molecules from PubChem BioAssay (NCI) can be followed below.

Some test systems named below: DU-145 prostate; K-562 leukemia; MALME-3M melanoma; MDA-MB-231 breast; RXF 393 renal; SF-268 CNS; SF-295 CNS; SF-539 CNS; UACC-257 melanoma; M14 melanoma; HCT-15 colon; HT29 colon; SNB-75 CNS; SNB-19 CNS; U251 CNS; PC-3 prostate; SK-MEL-5 melanoma; UACC-62 melanoma; LOX IMVI melanoma; SK-MEL-28 melanoma.
What all share (test): NCI-60 one-dose screen, 48 h (100 = growth as untreated, 0 = no growth, -100 = all killed)
What all share (conditions): 10 µM unless noted

The panel holds about 83,000 compounds, 20% with a hit somewhere; the sample as a whole holds those more often.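 Cells were grown in 96-well plates and exposed to the test compound at a single concentration for 48 hours; results are reported as percent growth, with values below 10 considered active.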 A number with no mark means an inactive call. Calls of active or inactive are those of the source.

Take `CN(Cc1cccc(C(F)(F)F)c1)C(=O)[C@@H](CC(=O)N1CCC(N2CCCCC2)CC1)N1C(=O)[C@@H](N2C(=O)OC[C@@H]2c2ccccc2)[C@H]1/C=C/c1ccccc1`: the growth was 103% in the assay on DU-145 prostate; 65.7% in the assay on K-562 leukemia; 96.8% in the assay with MALME-3M melanoma; 55.7% in the assay with MDA-MB-231 breast; 76.3% in the assay with RXF 393 renal; 77.8% in the assay on SF-268 CNS. The growth in the assay on SF-295 CNS was 90.8%; with SF-539 CNS it was 81.9%; in the assay with UACC-257 melanoma, 88.9%; in the assay on M14 melanoma it was 98.7%; in the assay on HCT-15 colon, 94.1%; with HT29 colon it was 86.6%. Moreover, the growth in the assay on SNB-75 CNS is 81.3%; in the assay with SNB-19 CNS, 81%; in the assay with U251 CNS it was 67.1%; with PC-3 prostate it was 67.1%; in the assay with SK-MEL-5 melanoma it was 34.5%; in the assay with UACC-62 melanoma, 96.2%. The growth in the assay with LOX IMVI melanoma was 69.2%; in the assay with SK-MEL-28 melanoma, 93.3%.

For `CCCn1ccnc1C(O)c1ccc(OCc2ccccc2)c(OC)c1` (stereo not given), the growth with DU-145 prostate was 104%; in the assay with K-562 leukemia it was 107%; in the assay with MALME-3M melanoma, 80.9%; with MDA-MB-231 breast it was 93.7%; in the assay on RXF 393 renal it was 112%; with SF-268 CNS it was 93.4%. Besides, the growth in the assay on SF-295 CNS is 76.4%; in the assay on SF-539 CNS it was 92.8%; in the assay on UACC-257 melanoma, 93.6%; with M14 melanoma, 97.2%; in the assay on HCT-15 colon it was 93.5%; in the assay on HT29 colon, 103%. Moreover, the growth is 71.2% with SNB-75 CNS; 82.8% with SNB-19 CNS; 86.8% in the assay on U251 CNS; 82.7% in the assay on PC-3 prostate; 93.5% in the assay with SK-MEL-5 melanoma; 87.3% in the assay on UACC-62 melanoma. Besides, the growth was 94.4% in the assay on LOX IMVI melanoma and 103% in the assay with SK-MEL-28 melanoma.

Regarding `Cn1cc(-c2nnc(-c3cn(C)c4ncccc34)s2)c2ccccc21`, the growth was 73.6% in the assay with DU-145 prostate; 27.8% in the assay on K-562 leukemia; 29.1% with MALME-3M melanoma; 40.2% in the assay on MDA-MB-231 breast; 78.4% with RXF 393 renal; 72.1% in the assay with SF-268 CNS. Also, the growth is 47.7% with SF-295 CNS; 45.8% in the assay on SF-539 CNS; 96.1% in the assay on UACC-257 melanoma; 92.8% in the assay on M14 melanoma; 45.1% in the assay on HCT-15 colon; 54.3% with HT29 colon. Further, the growth in the assay on SNB-75 CNS is 49.4%; in the assay on SNB-19 CNS, 76.6%; in the assay on U251 CNS, 74.8%; with PC-3 prostate, 53.8%; with SK-MEL-5 melanoma, 63.7%; in the assay on UACC-62 melanoma, 69.2%. The figures for the growth in the assay on LOX IMVI melanoma and with SK-MEL-28 melanoma were 86% and 77.4%, respectively.

On to `O=C(CSc1nc2ccc([N+](=O)[O-])cc2[nH]1)Nc1cccc(Cl)c1`, for which the growth was 36.3% in the assay on DU-145 prostate; 16.4% in the assay on K-562 leukemia; 2.51% (active) in the assay with MALME-3M melanoma; 41.1% in the assay on MDA-MB-231 breast; 44.5% with RXF 393 renal; 24.3% with SF-268 CNS. Further, the growth in the assay with SF-295 CNS was 21.7%; in the assay with SF-539 CNS, 45.2%; with UACC-257 melanoma, 15%; in the assay on M14 melanoma, 29.4%; with HCT-15 colon, 23.3%; in the assay with HT29 colon it was 21.1%. Besides, the growth is 23.9% in the assay on SNB-75 CNS; 17.6% in the assay with SNB-19 CNS; 13.6% in the assay with U251 CNS; 11.7% with PC-3 prostate; 0.349% (active) in the assay with SK-MEL-5 melanoma; 8.24% (active) in the assay with UACC-62 melanoma. Also, the growth in the assay on LOX IMVI melanoma is 27.7%; with SK-MEL-28 melanoma, 28.9%.

With `Cc1cnc(N)nc1OCC(C)(C)CNC(=O)c1cccc(-c2ccc(S(=O)(=O)Nc3ccc4c(c3)N(C(=O)C3CC3)CCC4)cc2)c1`, the growth is 77.4% with DU-145 prostate; 34.3% with K-562 leukemia; 80.7% in the assay on MALME-3M melanoma; 68.1% in the assay on MDA-MB-231 breast; 74.6% in the assay on RXF 393 renal; 67.5% with SF-268 CNS. Besides, the growth in the assay on SF-295 CNS was 55.3%; in the assay with SF-539 CNS, 75.2%; in the assay with UACC-257 melanoma, 46.6%; in the assay on M14 melanoma, 96.4%; in the assay with HCT-15 colon, 67.6%; in the assay on HT29 colon, 42.1%. In addition, the growth is 48.1% with SNB-75 CNS; 67.9% in the assay on SNB-19 CNS; 59.4% in the assay with U251 CNS; 51.8% in the assay on PC-3 prostate; -36.1% (active) with SK-MEL-5 melanoma; 47.8% with UACC-62 melanoma. For the same molecule, the growth in the assay on LOX IMVI melanoma is 76.6%; in the assay with SK-MEL-28 melanoma it was 82.4%.

For the molecule `Cc1c(Cn2cc(COc3ccc(Br)cc3)nn2)c(C)c(Cn2cc(COc3ccc(Br)cc3)nn2)c(C)c1Cn1cc(COc2ccc(Br)cc2)nn1`, the growth is 104% with DU-145 prostate; 103% in the assay with K-562 leukemia; 89.1% with MALME-3M melanoma; 89.7% in the assay on MDA-MB-231 breast; 102% in the assay on RXF 393 renal; 97% in the assay on SF-268 CNS. Besides, the growth with SF-295 CNS was 89.6%; in the assay on SF-539 CNS, 96%; in the assay with UACC-257 melanoma, 80.2%; in the assay with M14 melanoma, 97.7%; in the assay on HCT-15 colon, 104%; with HT29 colon, 92.4%. Also, the growth with SNB-75 CNS is 81.1%; with SNB-19 CNS, 89.7%; in the assay on U251 CNS it was 91.3%; with PC-3 prostate it was 87.9%; in the assay on SK-MEL-5 melanoma, 98.4%; in the assay on UACC-62 melanoma it was 76.9%. In addition, the growth in the assay with LOX IMVI melanoma is 35%; with SK-MEL-28 melanoma, 94.1%.

Turning to `Cc1cc(C)nc(SCC(=O)Nc2cccc(N=Cc3ccccc3O)c2)n1`, the growth in the assay on DU-145 prostate is 104%; in the assay with K-562 leukemia it was 96.2%; with MALME-3M melanoma, 101%; in the assay on MDA-MB-231 breast it was 89.5%; with RXF 393 renal it was 101%; in the assay with SF-268 CNS, 98.7%. The growth in the assay with SF-295 CNS is 102%; in the assay with SF-539 CNS, 100%; in the assay on UACC-257 melanoma, 103%; in the assay with M14 melanoma it was 98.2%; in the assay on HCT-15 colon, 105%; with HT29 colon, 101%. In addition, the growth in the assay with SNB-75 CNS is 81.9%; in the assay with SNB-19 CNS, 93%; in the assay on U251 CNS, 94.9%; with PC-3 prostate it was 90.3%; with SK-MEL-5 melanoma, 103%; with UACC-62 melanoma, 94.1%. Besides, the results for the growth with LOX IMVI melanoma and in the assay on SK-MEL-28 melanoma were 103% and 106%, respectively.
